According to PubChem BioAssay (Tox21):
Inconclusive results are not listed. Where a call stands in place of a potency, no number is given. Calls of active or inactive are those of the source. Unless noted, the call rests on the fitted dose curve; in most records, active means well fitted curve in the direction sought with a large enough effect in the repeat runs; inconclusive means weak or mixed curves; inactive means no such curve, though single readings can be large; an effect the other way counts as inactive or inconclusive.

What was measured:
[1] = biological target: Retinoic acid receptor RXR-alpha (Homo sapiens) (UniProt P19793); test: qHTS assay to identify small molecule agonists of the RXR signaling pathway (AID 1159527; calls by dose curve; further: nearly all actives have a fitted effect of over 35% in size)
In short: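 GeneBLAzer RXR-alpha-UAS-bla HEK 293T cells in 2% charcoal-stripped FBS medium were exposed to compounds for 16 hr at 37 C in agonist mode. Beta-lactamase reporter read as 460/530 nm FRET ratio after 2 hr substrate loading.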

[2] = qHTS assay to identify small molecule agonists of the RXR signaling pathway - cell viability counter screen (AID 1159529); further: series mostly up to about 77 µM; nearly all actives have a fitted effect of over 50% in size
In short: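 RXR-alpha-UAS-bla HEK 293T cells in medium with 2% charcoal-stripped FBS were pre-incubated 5 hr, then compound-treated 16 hr at 37 C. Viability was read by CellTiter-Glo luminescence in the same wells as the beta-lactamase assay, with tetraoctyl ammonium bromide as positive control.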

[3] = qHTS assay to identify small molecule antagonists of the retinoid acid receptor (RAR) signaling pathway - cell viability counter screen (AID 1159551); further: nearly all actives have a fitted effect of over 35% in size
In short: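 Measured by luminescent ATP detection, viability reflects C3RL4 cells treated 6 h at 37 C with test chemicals in the presence of 1 uM (final) retinol.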

[4] = qHTS assay to identify small molecule antagonists of the retinoic acid receptor (RAR) signaling pathway (AID 1159552; further: nearly all actives have a fitted effect of over 50% in size)
In short: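 Retinol signaling pathway inhibitors screened in C3RL4 RARE-luciferase reporter cells seeded overnight at 37 C, then compounds added with 1 uM (final) retinol as pathway substrate. After 6 hr at 37 C, luciferase luminescence read after 30 min at room temperature.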

[5] = qHTS assay to identify small molecule antagonists of the estrogen related receptor (ERR) signaling pathway from Tox21 library - cell viability counter screen (AID 1224834); further: nearly all actives have a fitted effect of over 30% in size; further: potency means the concentration at half of the fitted maximal effect
In short: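 Seeded ERR cells were rested 6 h at 37 C/5% CO2 before compounds, positive and negative controls or DMSO were added. Incubation continued for 17.5 h, and viability was then quantified by CellTiter-Fluor fluorescence.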

[6] = biological target: Luciferin 4-monooxygenase (Photinus pyralis) (UniProt P08659); test: qHTS assay to identify small molecule inhibitors of firefly luciferase (AID 1224835); further: nearly all actives have a fitted effect of over 25% in size; further: potency means the concentration at half of the fitted maximal effect
In short: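 Inhibition of purified Photinus luciferase is measured by luminescence. Substrate levels (D-luciferin, ATP) sit at their KM values. Each compound is tested in a concentration series.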

[7] = qHTS assay to identify small molecule agonists of the constitutive androstane receptor (CAR) signaling pathway - cell viability counter screen (AID 1224836); further: nearly all actives have a fitted effect of over 45% in size; further: potency means the concentration at half of the fitted maximal effect
In short: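 HepG2 cells stably carrying hCAR and a CYP2B6-2.2kb reporter; 15-concentration compounds plus PK11195 (final 0.75 uM), 23 hr at 37 C/5% CO2. Viability read by CellTiter-Fluor fluorescence.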

[8] = qHTS assay to identify small molecule antagonists of the constitutive androstane receptor (CAR) signaling pathway - cell viability counter screen (AID 1224837); further: series mostly up to about 92 µM; nearly all actives have a fitted effect of over 45% in size
In short: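 To flag cytotoxic false antagonists, HepG2 hCAR/CYP2B6-2.2kb cells were treated 23 hr with 15-concentration compound series and 50 nM CITCO at 37 C/5% CO2; CellTiter-Fluor fluorescence was the measured end point.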

[9] = biological target: Nuclear receptor subfamily 1 group I member 3 (Homo sapiens) (UniProt Q14994); test: qHTS assay to identify small molecule agonists of the constitutive androstane receptor (CAR) signaling pathway (AID 1224839); further: nearly all actives have a fitted effect of over 15% in size; further: potency means the concentration at half of the fitted maximal effect
In short: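 HepG2 cells stably co-transfected with hCAR and a CYP2B6-2.2kb luciferase reporter; compounds at 15 concentrations with 0.75 uM PK11195 present. After 24 hr at 37 C, luciferase read by ONE-Glo luminescence.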

[10] = qHTS assay to identify small molecule antagonists of the estrogen related receptor signaling pathway with the pleiotropic PPARgamma coactivator (PGC) from Tox21 10K library - cell viability counter screen (AID 1224840; active means well fitted cell-killing curve with a large enough effect in the repeat runs, not every such curve was filed as active; further: nearly all actives have a fitted effect of over 40% in size)
In short: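 Seeded PGC/ERR cells (2,000/well, 6 h, 37 C/5% CO2) get compound by pin tool; 17.5 h incubation at 37 C; CellTiter-Fluor added, 30 min, fluorescence measured.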

[11] = qHTS assay to identify small molecule agonists of the retinoic acid receptor (RAR) signaling pathway (AID 1159553)
In short: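 6 hr compound exposure (DMSO vehicle) of overnight-plated C3RL4 RARE-luc cells at 37 C; luminescence quantified after 30 min RT with luciferase reagent.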

[12] = qHTS assay to identify small molecule agonists of the estrogen related receptor signaling pathway with the pleiotropic PPARgamma coactivator (PGC) from Tox21 10K library (AID 1224842); further: nearly all actives have a fitted effect of over 15% in size
In short: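 Luminescence from One-Glo (30 min, room temperature) measured after PGC/ERR cells had 18 h at 37 C with pinned compound (23 nL in DMSO). Cells had been seeded at 2,000 per well and pre-incubated 6 h.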

[13] = biological target: Nuclear receptor subfamily 1 group I member 3 (Homo sapiens) (UniProt Q14994); test: qHTS assay to identify small molecule antagonists of the constitutive androstane receptor (CAR) signaling pathway (AID 1224838);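 further: HepG2 cells stably expressing hCAR with CYP2B6 luciferase reporter stimulated by CITCO; nearly all actives have a fitted effect of over 40% in size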; further: potency means the concentration at half of the fitted maximal effect
In short: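 Human hepatoma HepG2 cells expressing hCAR and a CYP2B6 promoter (2.2 kb) luciferase construct; compound titration (15 points) with 50 nM CITCO final, 24 h at 37 C/5% CO2; luminescence via ONE-Glo after 30 min at room temperature.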

[14] = qHTS assay to identify small molecule antagonists of the estrogen related receptor signaling pathway with the pleiotropic PPARgamma coactivator (PGC) from Tox21 10K library (AID 1224841; call rule not given here; further: actives are mostly falling curves and most rising ones were filed inactive; nearly all actives have a fitted effect of over 50% in size; further: potency means the concentration at half of the fitted maximal effect)
In short: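 Test chemicals dissolved in DMSO were applied to pre-incubated (6 h) PGC/ERR cells at 2,000 cells/well for an 18 h, 37 C treatment; reporter luminescence was then read using One-Glo.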

Luciferin 4-monooxygenase (Photinus pyralis), sequence (P08659 whole entry, looked up): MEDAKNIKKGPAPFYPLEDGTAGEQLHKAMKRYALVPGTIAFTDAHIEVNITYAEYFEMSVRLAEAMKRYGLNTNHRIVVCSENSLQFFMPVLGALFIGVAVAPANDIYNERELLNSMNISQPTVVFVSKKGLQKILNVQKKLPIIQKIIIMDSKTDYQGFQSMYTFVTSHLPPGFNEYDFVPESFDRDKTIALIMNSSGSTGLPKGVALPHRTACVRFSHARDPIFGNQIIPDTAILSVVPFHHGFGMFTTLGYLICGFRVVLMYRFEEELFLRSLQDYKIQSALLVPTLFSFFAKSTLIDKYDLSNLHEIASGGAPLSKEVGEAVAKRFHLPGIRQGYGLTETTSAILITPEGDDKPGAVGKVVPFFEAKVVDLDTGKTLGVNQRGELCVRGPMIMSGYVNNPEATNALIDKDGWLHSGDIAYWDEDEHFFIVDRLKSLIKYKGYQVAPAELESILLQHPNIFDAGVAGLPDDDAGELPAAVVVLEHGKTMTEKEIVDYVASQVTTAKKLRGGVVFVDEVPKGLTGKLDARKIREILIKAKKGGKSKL
Nuclear receptor subfamily 1 group I member 3 (Homo sapiens), sequence (Q14994 whole entry, looked up): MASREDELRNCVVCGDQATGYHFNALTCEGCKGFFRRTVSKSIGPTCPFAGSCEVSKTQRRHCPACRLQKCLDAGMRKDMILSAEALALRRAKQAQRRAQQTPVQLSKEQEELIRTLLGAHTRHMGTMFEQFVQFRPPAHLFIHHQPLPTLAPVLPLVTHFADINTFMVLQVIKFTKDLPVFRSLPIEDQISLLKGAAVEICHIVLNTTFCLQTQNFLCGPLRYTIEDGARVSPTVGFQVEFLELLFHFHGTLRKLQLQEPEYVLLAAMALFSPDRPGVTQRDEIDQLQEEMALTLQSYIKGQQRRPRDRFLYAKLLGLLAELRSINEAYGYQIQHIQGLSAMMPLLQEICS
Retinoic acid receptor RXR-alpha (Homo sapiens), sequence (P19793 whole entry, looked up): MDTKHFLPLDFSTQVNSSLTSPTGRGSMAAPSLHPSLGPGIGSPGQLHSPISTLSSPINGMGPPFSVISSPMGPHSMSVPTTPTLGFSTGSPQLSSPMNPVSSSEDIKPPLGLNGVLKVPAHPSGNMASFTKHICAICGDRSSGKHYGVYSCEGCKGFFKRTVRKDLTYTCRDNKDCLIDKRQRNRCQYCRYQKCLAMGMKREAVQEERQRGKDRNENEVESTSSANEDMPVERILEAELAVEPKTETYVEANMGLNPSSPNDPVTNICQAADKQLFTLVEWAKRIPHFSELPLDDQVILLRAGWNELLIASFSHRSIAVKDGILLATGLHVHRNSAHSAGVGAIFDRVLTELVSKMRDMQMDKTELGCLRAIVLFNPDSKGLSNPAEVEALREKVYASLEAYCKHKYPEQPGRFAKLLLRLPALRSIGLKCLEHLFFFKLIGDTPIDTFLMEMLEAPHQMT

Structure (SMILES) | Potency [1] | Potency [2] | Potency [3] | Potency [4] | Potency [5] | Potency [6] | Potency [7] | Potency [8] | Potency [9] | Potency [10] | Potency [11] | Potency [12] | Potency [13] | Potency [14]
Nc1ccn([C@H]2CS[C@@H](CO)O2)c(=O)n1 | inactive | inactive | inactive | inactive | inactive | inactive | inactive | inactive | inactive | inactive |  |  |  | 
Cc1c[nH]c2ccccc12 | inactive | inactive | inactive |  | inactive | inactive | inactive | inactive | inactive | inactive | inactive | inactive |  | 
O=S(=O)(Cl)c1c(Cl)cccc1Cl | inactive | inactive | inactive | inactive | inactive |  | inactive | inactive | inactive | inactive |  |  |  | 
O=C1c2ccccc2C(=O)c2c(O)ccc(O)c21 | inactive | inactive | inactive | inactive | inactive |  | inactive | inactive | 48.6 µM (active) | inactive |  | inactive | inactive | 0.545 µM (active)
CC(C)Cc1ccc(CC(=O)O)cc1 | inactive | inactive | inactive | inactive | inactive | inactive | inactive | inactive | inactive | inactive |  | inactive | inactive | inactive
CC(C)COC(=O)c1ccc(O)cc1 | inactive | inactive | inactive | inactive | inactive | 44.7 µM (active) | inactive | inactive |  | inactive |  |  | inactive | 
CC(C)C1CCC(C(=O)N[C@H](Cc2ccccc2)C(=O)O)CC1 (stereo not given in full) | inactive | inactive | inactive | inactive | inactive | inactive | inactive | inactive |  | inactive |  |  |  | 
O=C(c1ccccc1)c1ccc(O)cc1 | inactive | inactive | inactive | inactive | 69.4 µM (active) |  | inactive | inactive |  | inactive |  | inactive | inactive | inactive
O=C1CC[C@@H](C(=O)O)N1 | inactive | inactive | inactive | inactive | inactive |  | inactive | inactive | inactive | inactive |  | inactive | inactive | inactive
[Cl][Nd]([Cl])[Cl] | inactive | inactive | inactive |  | inactive | 39.9 µM (active) | inactive | inactive | inactive | inactive | inactive | inactive | inactive | inactive
CC(=O)NCCO | inactive | inactive | inactive | inactive | inactive | inactive | inactive |  | inactive | inactive |  |  | inactive | 
Cc1ccc2c(c1[N+](=O)[O-])C(=O)c1ccccc1C2=O | inactive | inactive | inactive | inactive |  |  | 6.73 µM (active) |  | inactive | inactive |  |  | 0.673 µM (active) | inactive
Cc1cccc(C)c1NC(=O)c1cc(S(N)(=O)=O)c(Cl)cc1O | inactive | inactive | inactive | inactive | inactive |  | inactive | inactive | inactive | inactive |  |  | inactive | 
CCN(CC)CCOC(=O)C(c1ccccc1)c1ccccc1 | inactive | inactive | inactive | inactive | inactive | inactive | inactive | inactive | inactive | inactive |  |  | inactive | 
Cc1ccc(Cl)cc1N | inactive | inactive | inactive | inactive | inactive | inactive | inactive | inactive | inactive | inactive |  |  |  | 
CCCCCCCC(=O)OCCCCCC | inactive | inactive | inactive | inactive | inactive | inactive | inactive | inactive | inactive | inactive |  | inactive | inactive | inactive
N[C@@H](Cc1cc(I)c(O)c(I)c1)C(=O)O | inactive | inactive | inactive |  | inactive |  | inactive | inactive | inactive | inactive | inactive | inactive | inactive | inactive
